Assay results published in PubChem BioAssay AID1159580 (chemical genetic matrix, 2015).
Out of some 5,500 compounds screened, about 2,000 (36%) were called active. Inconclusive results (about 18%) are left out. Cut-off read from the data, not from the text of the source: active = normalized growth mostly below about 0.91 (no sharp cut-off); inconclusive = no clear call, values can overlap the other calls; inactive = mostly above about 0.92. The list shows a part of the results.

Assay: chemical genetic growth profiling, strain panel (AID 1159580);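 note: tested at 20 µM; growth read once vehicle control cultures reached saturation at 30 °C; 1 = growth at the plate median or of vehicle wells; lower values mean less growth of the strain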
Settings: growth OD

Measured: normalized growth

C[C@H]1C(=O)O[C@@H]2CCN3CC=C(COC(=O)[C@](C)(O)[C@]1(C)O)[C@H]23
inactive: S. cerevisiae deletion strains, locus YKL068W, active compounds read low 0.992 | S. cerevisiae deletion strains, locus YKL085W, strain MDH1 (second series), active compounds read low 1.04 | S. cerevisiae deletion strains, locus YKL085W, strain MDH1, active compounds read low 1.04 | S. cerevisiae deletion strains, locus YKL160W, strain elf1, active compounds read low 0.991 | S. cerevisiae deletion strains, locus YKL190W, strain CNB1, active compounds read low 1 | S. cerevisiae deletion strains, locus YKR001C, strain vps1, active compounds read low 0.986 | S. cerevisiae deletion strains, locus YKR026C, strain gcn3, active compounds read low 0.986 | S. cerevisiae deletion strains, locus YKR091W, strain srl3, active compounds read low 0.975 | S. cerevisiae deletion strains, locus YLL001W, strain dnm1, active compounds read low 0.976 | S. cerevisiae deletion strains, locus YLL026W, active compounds read low 0.99 | S. cerevisiae deletion strains, locus YLL041C, strain sdh2, active compounds read low 0.993 | S. cerevisiae deletion strains, locus YLR027C, strain aat2, active compounds read low 0.993 | S. cerevisiae deletion strains, locus YLR039C, strain RIC1, active compounds read low 0.989 | S. cerevisiae deletion strains, locus YLR058C, strain SHM2, active compounds read low 0.99 | S. cerevisiae deletion strains, locus YLR102C, strain apc9, active compounds read low 0.988 | S. cerevisiae deletion strains, locus YLR113W, strain HOG1, active compounds read low 1.01 | S. cerevisiae deletion strains, locus YLR221C, strain rsa3, active compounds read low 1.01 | S. cerevisiae deletion strains, locus YLR258W, strain gsy2, active compounds read low 0.992 | S. cerevisiae deletion strains, locus YLR262C, strain YPT6 (second series), active compounds read low 0.976 | S. cerevisiae deletion strains, locus YLR262C, strain YPT6, active compounds read low 1.02 | S. cerevisiae deletion strains, locus YLR268W, strain sec22, active compounds read low 0.988 | S. cerevisiae deletion strains, locus YLR320W, strain mms22, active compounds read low 0.997 | S. cerevisiae deletion strains, locus YLR330W, strain CHS5, active compounds read low 0.992 | S. cerevisiae deletion strains, locus YLR342W, strain FKS1 (second series), active compounds read low 0.976 | S. cerevisiae deletion strains, locus YLR342W, strain FKS1, active compounds read low 0.997 | S. cerevisiae deletion strains, locus YLR357W, strain rsc2, active compounds read low 0.979 | S. cerevisiae deletion strains, locus YLR370C, strain arc18, active compounds read low 0.986 | S. cerevisiae deletion strains, locus YLR371W, strain rom2, active compounds read low 0.984 | S. cerevisiae deletion strains, locus YLR384C, strain iki3, active compounds read low 0.987 | S. cerevisiae deletion strains, locus YLR418C, strain cdc73, active compounds read low 0.985 | S. cerevisiae deletion strains, locus YML016C, strain PPZ1, active compounds read low 0.987 | S. cerevisiae deletion strains, locus YML032C, strain rad52, active compounds read low 0.993 | S. cerevisiae deletion strains, locus YML120C, strain ndi1, active compounds read low 0.988 | S. cerevisiae deletion strains, locus YML124C, strain tub3, active compounds read low 0.987 | S. cerevisiae deletion strains, locus YMR058W, strain fet3, active compounds read low 0.997 | S. cerevisiae deletion strains, locus YMR078C, strain ctf18, active compounds read low 0.983 | S. cerevisiae deletion strains, locus YMR125W, strain sto1, active compounds read low 0.987 | S. cerevisiae deletion strains, locus YMR129W, active compounds read low 0.998 | S. cerevisiae deletion strains, locus YMR205C, strain PFK2, active compounds read low 0.986 | S. cerevisiae deletion strains, locus YMR223W, strain ubp8, active compounds read low 0.991 | S. cerevisiae deletion strains, locus YMR231W, strain pep5, active compounds read low 0.998 | S. cerevisiae deletion strains, locus YMR263W, strain SAP30, active compounds read low 1 | S. cerevisiae deletion strains, locus YMR307W, strain GAS1, active compounds read low 0.983 | S. cerevisiae deletion strains, locus YNL067W, strain RPL9B, active compounds read low 1.02 | S. cerevisiae deletion strains, locus YNL071W, strain lat1, active compounds read low 0.991 | S. cerevisiae deletion strains, locus YNL128W, strain TEP1, active compounds read low 0.98 | S. cerevisiae deletion strains, locus YNL153C, strain GIM3, active compounds read low 1.02 | S. cerevisiae deletion strains, locus YNL183C, strain NPR1, active compounds read low 0.969 | S. cerevisiae deletion strains, locus YNL209W, strain ssb2, active compounds read low 0.994 | S. cerevisiae deletion strains, locus YNL233W, strain BNI4, active compounds read low 0.995 | S. cerevisiae deletion strains, locus YNL248C, strain rpa49, active compounds read low 0.995 | S. cerevisiae deletion strains, locus YNL250W, strain rad50, active compounds read low 0.978 | S. cerevisiae deletion strains, locus YNL271C, strain bni1, active compounds read low 0.985 | S. cerevisiae deletion strains, locus YNL298W, strain CLA4, active compounds read low 0.987 | S. cerevisiae deletion strains, locus YNL307C, strain MCK1, active compounds read low 0.991 | S. cerevisiae deletion strains, locus YNL322C, strain KRE1 (second series), active compounds read low 0.982 | S. cerevisiae deletion strains, locus YNL322C, strain KRE1, active compounds read low 0.993 | S. cerevisiae deletion strains, locus YNR049C, strain mso1, active compounds read low 0.989 | S. cerevisiae deletion strains, locus YNR052C, strain pop2, active compounds read low 0.987 | S. cerevisiae deletion strains, locus YOL006C, strain TOP1, active compounds read low 1.03 | S. cerevisiae deletion strains, locus YOL012C, strain htz1 0.746 | S. cerevisiae deletion strains, locus YOL147C, strain pex11, active compounds read low 0.997 | S. cerevisiae deletion strains, locus YOR001W, strain rrp6, active compounds read low 0.995 | S. cerevisiae deletion strains, locus YOR061W, strain CKA2, active compounds read low 0.989 | S. cerevisiae deletion strains, locus YOR069W, strain VPS5, active compounds read low 0.984 | S. cerevisiae deletion strains, locus YOR070C, strain gyp1, active compounds read low 0.994 | S. cerevisiae deletion strains, locus YOR080W, strain dia2, active compounds read low 0.994 | S. cerevisiae deletion strains, locus YOR083W, strain WHI5, active compounds read low 1 | S. cerevisiae deletion strains, locus YOR106W, strain vam3, active compounds read low 0.998 | S. cerevisiae deletion strains, locus YOR136W, strain idh2, active compounds read low 0.99 | S. cerevisiae deletion strains, locus YOR144C, strain elg1, active compounds read low 0.988 | S. cerevisiae deletion strains, locus YOR184W, strain ser1, active compounds read low 1.02 | S. cerevisiae deletion strains, locus YOR231W, strain MKK1, active compounds read low 0.98 | S. cerevisiae deletion strains, locus YOR265W, strain rbl2, active compounds read low 0.996 | S. cerevisiae deletion strains, locus YOR270C, strain vph1, active compounds read low 0.967 | S. cerevisiae deletion strains, locus YOR290C, strain snf2, active compounds read low 0.998 | S. cerevisiae deletion strains, locus YOR316C, strain cot1, active compounds read low 0.978 | S. cerevisiae deletion strains, locus YPL051W, strain arl3, active compounds read low 0.992 | S. cerevisiae deletion strains, locus YPL055C, strain LGE1, active compounds read low 1.06 | S. cerevisiae deletion strains, locus YPL078C, strain atp4, active compounds read low 0.993 | S. cerevisiae deletion strains, locus YPL106C, strain sse1, active compounds read low 0.98 | S. cerevisiae deletion strains, locus YPL240C, strain hsp82, active compounds read low 0.986 | S. cerevisiae deletion strains, locus YPL256C, strain CLN2, active compounds read low 0.992 | S. cerevisiae deletion strains, locus YPR119W, strain clb2, active compounds read low 0.991 | S. cerevisiae deletion strains, locus YPR141C, strain kar3, active compounds read low 0.98 | S. cerevisiae deletion strains, locus YPR163C, strain tif3, active compounds read low 0.986 | S. cerevisiae deletion strains, locus YPR167C, strain met16, active compounds read low 0.989 | S. cerevisiae deletion strains, strain wtn01, active compounds read low 0.987 | S. cerevisiae strains, strain wild type, active compounds read low 0.995
